Pf Dd2 growth – qHTS Primary assay for Inhibitors of Plasmodium falciparum Dd2 growth in vitro; P. falciparum Dd2 growth, SYBR Green, 72 h; Potency, µM (doses to about 28.9 µM), without a hit: at the top dose activity, negative = inhibition, hits mostly inhibitors; hit rate 4.3% among 120,000; AID 1347417, 2020; active = well fitted inhibition curve with a large enough effect;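 note: plate controls were DMSO vehicle for no effect and reference drug for full effect; nearly all actives have a fitted effect of over 65% in size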
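Readout: SYBR Green fluorescence, 485 nm excitation, 535 nm emission, after ~16 h lysis at 37C. Before that, Dd2-infected red cells (2.5% hematocrit) grew 72 h with compound, 29 uM top final concentration.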
* = called active by the depositor; i = inactive; ! = a repeat was not active; [ ] = remark or other dose. The sample as a whole holds a higher share of hits than the screen did. Potency is the fitted concentration of half-maximal effect.

SMILES | Pf Dd2 growth
COc1ccc(C(=O)N2CCC(N3C(=O)CCC3C(=O)NCc3ccccc3)CC2)c(C)c1 (stereo not drawn) | 3%
CCOCC(=O)N1CCC2(CC1)CC(Cc1nc(-c3ccncc3)no1)CCO2 (stereo not drawn) | 4%
Cc1ccccc1-n1c(/C=C/c2c(C)n(C)c3ccccc23)nc2ccccc2c1=O | 2.8µM*
O=C(c1n[nH]c2ccccc12)N1CCCC(Cc2noc(-c3cnccn3)n2)C1 (stereo not drawn) | i
CCOC(=O)c1c(C)[nH]c(C)c1S(=O)(=O)N1CCC(C(=O)N2CCN(c3ccccc3F)CC2)CC1 | i
O=[S+]1([O-])NCC2(CCN(Cc3ccsc3)CC2)Nc2ccccc21 | -23%
CC1(C(=O)N2CCOCC2)CN(Cc2ccccc2)Cc2ccc(Nc3ccccc3)nc21 (stereo not drawn) | -17%
CN(Cc1ccc(N2CCNC2=O)cc1)CC1CCCN(CCc2ccc(F)cc2)C1 (stereo not drawn) | 13µM*
Cc1cnn(CCC(=O)N2C[C@@H](CO)[C@H](c3ccccn3)C2)c1 | -2%
CNC(=O)[C@@H]1CN(C(=O)c2cc(C)n(Cc3ccco3)c2C)C[C@H]1CO | -7%
CCOc1ccc(CN2C(=O)c3ccccc3Sc3ccc(C(=O)OC)cc32)cc1 | 16%
O=C(Nc1ccc(-c2nnc3n2CCCC3)cc1)Nc1cccc(Cl)c1 | -8%
Cc1cc2ncc(C(=O)N3CCN(c4ncccn4)CC3)cn2n1 | -4%[44.1 µM]
O=C1[C@@H]2C[C@@H](CN2C2CCC2)Oc2ccccc2N1Cc1ccc(OC(F)(F)F)cc1 | 6.3µM*
CCN(C(=O)CSc1nc(-c2ccc(C(C)C)cc2)no1)c1cccc(C)c1 | 0.89µM*
COc1ccc(-c2cc(C(=O)NCC(C)C)c3c(C)nn(-c4ccccc4)c3n2)cc1 | -13%
COc1ccc(-c2onc(C)c2C(=O)NCCc2cccs2)cc1 | -10%
Cc1ccc(-n2nc(C(=O)N3CCN(c4ccccc4F)CC3)c3c4ccccc4n(C)c3c2=O)cc1 | 29%
CC(=O)N1CC2(Cc3ccccc31)CN(C(=O)Cc1cccc(Cl)c1)C2 | -14%
O=C(CN1C(=O)NC2(CCCCC2)C1=O)Nc1ccc(F)c(F)c1 | -4%
Cc1ccc(Cn2c(C(=O)Nc3cccc(Cl)c3)cc3sccc32)cc1 | -24%
Cc1ccc(C(=O)Nc2ccc(-c3nnc4n3CCCC4)cc2)s1 | 5.6µM*
O=C1c2ccccc2-c2onc3c(N4CCN(C5CCCCC5)CC4)cc(NCCO)c1c23 | 5µM*
COCc1ncc2c(n1)CCCN(CC(=O)NCc1cccc(F)c1)C2=O | -20%
OC[C@@H](O)CNc1nccc(C2(c3ccccc3Cl)CCNCC2)n1 | 25%
SMILES | Pf Dd2 growth
Cc1ncoc1C(=O)N1CCC(c2noc(-c3cnccn3)n2)C1 (stereo not drawn) | 6%[5.79 µM]
c1ccc(Nc2cc3c(cn2)NCCN(Cc2ccccn2)C3)cc1 | -10%[44.1 µM]
Cc1cccc(NC(=O)C(=O)NCC(c2ccc3c(c2)OCO3)N2CCN(C)CC2)c1C (stereo not drawn) | -23%
CC(C)Nc1ccc2nnc(C3CCC3)n2n1 | 92%
O=C(C1CCOCC1)N1CCC2(CC1)CC(N(Cc1ccc(F)cc1)C1CC1)CCO2 (stereo not drawn) | 0%
CN(C)C(=O)c1cccc2c1CCN2C(=O)Nc1ccc(F)cc1 | -6%
Cc1onc(C(=O)N2C[C@@H](Oc3ccccc3)C[C@H]2C(=O)NC2CC2)c1Cn1cccn1 | -18%
COc1ncccc1-c1cnc2n[nH]c(-c3ccc(F)cc3C)c2n1 | 15%[44.1 µM]
COc1ccc(OC)c(S(=O)(=O)NCC(=O)N2CCCCCNC(=O)CC2c2ccccc2)c1 (stereo not drawn) | i
Cc1cc(C(=O)N2CCC(n3c(=O)[nH]c4ccccc43)CC2)ccc1Cl | -5%
CC1Oc2ccc(NC(=O)c3c(F)cccc3F)cc2CN(C2CCCc3ccccc32)C1=O (stereo not drawn) | -19%
CCC1=Nc2cc(C(=O)NC(C)c3ccccc3)ccc2Sc2ccc(Cl)cc21 (stereo not drawn) | 8.9µM*
CC(C)CN1C(=O)c2ccccc2C(C(=O)Nc2ccc(C(N)=O)cc2)C12CCCCC2 (stereo not drawn) | 13µM*
Cc1ccc(S(=O)(=O)N2CCc3nc(N(C)Cc4cccnc4)[nH]c(=O)c3CC2)cc1 | i[5.79 µM]
COc1cccc(CN2CCC(Oc3ccc(C(=O)NC4CCCC4)cc3Cl)CC2)c1 | 11µM*
COCC1CN(C(C)=O)CC12CCN(C(=O)CCc1cccc(OC)c1)CC2 (stereo not drawn) | -24%
COCCN[C@H]1[C@@H]2OC[C@@H](O2)[C@@H](NC(=O)Nc2cccc(C(F)(F)F)c2)[C@@H]1O | -7%[44.1 µM]
O=C1NCc2ccccc2CC12CCN(Cc1cc(F)ccc1O)C2 (stereo not drawn) | 11µM*
COC(=O)[C@@H]1Cc2c([nH]c3ccccc23)[C@H]2C[C@@H](NCCCn3ccnc3)C[C@@H](c3ccc(Cl)c(F)c3)N21 | 3.2µM*
Cc1ccc(C2CCN(C(=O)Nc3ccc(Cl)cc3)C2)cc1 (stereo not drawn) | i
CCc1ccc(Oc2c(C(F)(F)F)oc3c(CN4CCN(C)CC4)c(O)ccc3c2=O)cc1 | 0.28µM*
COc1ccc(-c2cnc3n[nH]c(-c4ccc(F)cc4C)c3n2)cc1OC | -21%[44.1 µM]
COc1ccccc1-c1cc(-c2ccc(=O)[nH]c2)c2cncn2c1 | 15%[44.1 µM]
O=C(Cc1ccccc1)Nc1sc2c(c1C(=O)Nc1cccc(Cl)c1)CCCCC2 | i
O=C(Nc1ccc([C@H]2OCC(=O)N(C3CCOCC3)[C@@H]2CO)cc1)C1CCC1 | i
SMILES | Pf Dd2 growth
COCCC(=O)N1CCC2(CC1)C(=O)N(C)c1ccccc12 | 50%
CC(C)c1ccc(NC(=O)c2ccc3c(c2)CCCN3S(C)(=O)=O)cc1 | -3%
Cc1ccsc1C(=O)N1CCC2(CC1)CC(N(C(=O)c1ccccc1)C1CC1)CCO2 (stereo not drawn) | i
Cc1ccc(CNC(=O)CN(c2ccc(C)cc2)S(=O)(=O)c2c(C)nn(C)c2C)cc1 | 29%
Cc1cnc(C2CCC2)n1CC1CCN(C(=O)Cc2cccnc2)CC1 | 4%
Cc1ccc(-c2cccc(C=O)c2)cc1Cl | 6%[44.1 µM]
CC(=O)Nc1ccc2nc(SCCOc3ccccc3Cl)sc2c1 | i
Nc1c(C(=O)Nc2ccc(Cl)c(C(F)(F)F)c2)sc2nc3c(cc12)N1CCC3CC1 | 2.8µM*
O=C(Nc1ccon1)c1cnc2n[nH]c(-c3ccccc3)c2n1 | -8%[44.1 µM]
N#Cc1ccc(C(=O)N2Cc3[nH]cnc3C[C@H]2c2nc(-c3ccc4c(c3)OCO4)no2)cc1 | 10µM*
COc1ccc(Cl)cc1C(=O)NCc1nnc2cc(-c3nc(C(C)C)no3)ccn12 | -1%
COCCNC(=O)CN1CN(c2ccccc2)C2(CCN(C(=O)C3CCCCC3)CC2)C1=O | -21%
O=C(Cn1nc2n(c1=O)CCCCC2)Nc1ccccc1C(F)(F)F | 37%
Cc1ccccc1CSc1ncc(Cl)c(C(=O)NCc2ccccc2)n1 | 5%
CCc1cc(=O)n(CC(=O)N2CCN(c3ccc(OC)cc3)CC2)c(N2CCOCC2)n1 | i
COC(=O)c1ccc2nc(C[C@@H]3C[C@@H](C(C)C)[C@H](CNC(=O)CC4(CC(=O)O)CCCC4)C=C3C)[nH]c2c1 | i
COc1cccc(-c2ccc(NC(=O)C3CCCN3C(=O)CNC(C)=O)cc2)c1 (stereo not drawn) | -20%
